SMILES strings stand for the structures. Results filed as inconclusive are left out. Calls of active or inactive are those of the source. Unless noted, the call rests on the fitted dose curve; in most records, active means well fitted curve in the direction sought with a large enough effect; inconclusive means small, poorly fitted or top-dose-only effect, or another doubt; inactive means no such curve, though single readings can be large; an effect the other way counts as inactive or inconclusive.

Assay [1] has as its target Glucocorticoid receptor (Homo sapiens) (UniProt P04150). Nature of the assay: qHTS assay for small molecule agonists of glucocorticoid receptor signaling (AID 588532; active means well fitted curve in the direction sought with a large enough effect in the signal ratio, with a control signal flat; the % refers to the signal ratio;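 further: 100% = dexamethasone at 0.1 µM and 0% = DMSO only wells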). Conditions: HeLa MMTV-bla, beta-lactamase ratio, agonist, 18 h; stronger effect = higher value; percent of dexamethasone control, DMSO zero. The method in brief:
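Titration series, up to 92 uM, applied to GRE-bla HeLa cells for 18 h at 37 C. Detection by CCF4 FRET substrate after 2 h at RT.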
Background: In qHTS, concentration-response curves come from the screen itself.

The nature of assay [2]: qHTS assay for small molecule antagonists of peroxisome proliferator-activated receptor delta signaling (AID 588535; active means well fitted inhibition curve with a large enough effect in the signal ratio, with a control signal flat, not every such curve was filed as active; the % refers to the signal ratio;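 on max response: cells co-treated with a PPAR-delta agonist as stimulator during compound exposure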). The note with it: HEK293T PPARd-UAS-bla, beta-lactamase FRET ratio, 18 h; 460 nm channel. The method in brief:
(§1)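 GeneBLAzer PPAR-delta-UAS-bla HEK293T cells in medium with 2% charcoal/dextran FBS were preincubated 5 hrs at 37 C, then given compounds, incubated 18 hrs at 37 C, and read by CCF4 beta-lactamase fluorescence; IC50 from Hill fits.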

The target of assay [3] is Peroxisome proliferator-activated receptor delta (Homo sapiens) (UniProt Q03181). The assay is described as above. The note with it: HEK293T PPARd-UAS-bla, beta-lactamase FRET ratio, 18 h; series mostly up to 76.7 µM. The essentials:
as §1

In assay [4] the target is Vitamin D3 receptor (Homo sapiens) (UniProt P11473). Kind of assay: qHTS assay for small molecule antagonists of vitamin D receptor signaling (AID 588541; calls by dose curve;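 further: receptor activated by calcitriol during compound treatment; on the % scale 0 is the no-effect control and ±100 the full control effect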). Conditions: HEK293T VDR-UAS-bla, beta-lactamase ratio, antagonist mode; series mostly up to 76.7 µM. The method in brief:
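VDR-UAS-bla HEK293T cells (2000/well, 2% charcoal-stripped FBS) were treated with titrated compounds plus 1-alpha,25-dihydroxyvitamin D3 (50 nM or 3 nM final) for 16 h at 37 C. CCF4 beta-lactamase fluorescence was read; Hill fits gave IC50.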

For assay [5] the target is unchanged. Kind of assay: qHTS assay for small molecule agonists of vitamin D receptor signaling (AID 588543; calls by dose curve;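 further: 0% = DMSO basal and 100% = reference agonist control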). Conditions: HEK293T VDR-UAS-bla, beta-lactamase ratio, 16 h; series mostly up to 76.8 µM. The method in brief: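 β-lactamase reporter, VDR-UAS-bla HEK293T, agonist mode. Cells plated 5 h at 37 °C, compound titration 16 h at 37 °C, CCF4 dye 2 h RT, ratio 460/530 nm. Hill fit → EC50, efficacy vs 50 nM 1α,25-(OH)2D3.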

Assay [6] can be described thus: qHTS assay for small molecule agonists of retinoid X receptor alpha signaling (AID 588544). The note with it: HEK293T RXRa-UAS-bla, beta-lactamase reporter, 18 h; 530 nm emission.
The target of assay [7] is Thyroid hormone receptor beta (Homo sapiens) (UniProt P10828). Kind of assay: qHTS assay for small molecule agonists of thyroid hormone receptor beta signaling (AID 588545; calls by dose curve;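 further: 0% = DMSO only and 100% = 10 nM T3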). Conditions: TR-UAS-bla GripTite HEK 293, beta-lactamase ratio, agonist mode, 18 h; series mostly up to 76.7 µM. The method in brief:
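TR-UAS-bla-GripTite HEK 293 cells in medium with 2% charcoal/dextran FBS, 0.1 mM NEAA and 1 mM sodium pyruvate were treated with titrated compounds for 18 hrs at 37 C. Beta-lactamase reporter was read with CCF4 dye (ex 405, em 460/530 nm); EC50 from Hill fits.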

Assay [8] in a line: qHTS assay for small molecule antagonists of retinoid X receptor alpha signaling (AID 588546; active means well fitted inhibition curve with a large enough effect in the signal ratio, with a control signal flat, not every such curve was filed as active; the % refers to the signal ratio;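 further: cells stimulated with 9-cis-retinoic acid as agonist; on the % scale 0 is the no-effect control and ±100 the full control effect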). The note with it: HEK293T RXRa-UAS-bla, beta-lactamase ratio, antagonist mode; measured here: W530 green channel, cytotoxicity proxy. The method in brief:
(§2)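 Beta-lactamase reporter inhibition, read as CCF4 fluorescence ratio (ex 405, em 460/530 nm) after 2 h at RT. HEK293T UAS-bla cells, 2500/well, were stimulated with 9-cis-RA at 500 or 100 nM final alongside test compound for 18 h at 37 C.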

Assay [9] concerns the target Retinoic acid receptor RXR-alpha (Homo sapiens) (UniProt P19793). The assay is described as above. Conditions: HEK293T RXRa-UAS-bla, beta-lactamase ratio, antagonist mode. The essentials:
as §2

A short description of assay [10]: qHTS assay for small molecule activators of the p53 signaling pathway (AID 651743; active means well fitted activation curve with a large enough effect in the signal ratio, not every such curve was filed as active; the % refers to the signal ratio; further: % of control where 0% means no effect). Conditions: HCT-116 p53RE-bla, beta-lactamase FRET ratio, 16 h; activation: stronger effect = higher value. The essentials:
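p53RE-bla HCT-116 cells with a stably integrated beta-lactamase reporter under p53 response elements were plated, rested 5 hours at 37 C/5% CO2, then exposed to compounds in DMSO for 16 hours at 37 C. LiveBLAzer B/G FRET substrate was read after 2 hours at room temperature.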

Assay [11] can be described thus: qHTS assay for environmental chemicals that activate the Aryl hydrocarbon Receptor (AhR) signaling pathway (AID 651777). Further: % of control where 0% means no effect; nearly all actives have a fitted effect of over 15% in size. Conditions: 1A2-DRE human hepatoma cells, luciferase, 24 h; activation: stronger effect = higher value. The essentials: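 Luminescence read-out: One-Glo added for 30 min at RT after 24 hr compound treatment (37 C, 5% CO2) of human hepatoma cells expressing a DRE/CYP1A2 promoter–luciferase reporter; increased signal indicates AhR activation.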

Assay [12] has as its target Peroxisome proliferator-activated receptor alpha (Homo sapiens) (UniProt Q07869). Nature of the assay: qHTS assay for small molecule agonists of the peroxisome proliferator-activated receptor alpha (PPARalpha) signaling pathway (AID 651778). Further: % of control where 0% means no effect. The note with it: PathHunter PPARalpha complementation, chemiluminescence, 6 h; max response: stronger effect = higher value. The essentials:
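Cells plated at 2,000/well and held overnight at 37 C, 5% CO2, then compound added by pin tool for 6 hr; after PathHunter detection reagent and 60 min at room temperature, chemiluminescence from enzyme complementation was read.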

A short description of assay [13]: qHTS assay for small molecule agonists of the antioxidant response element (ARE) signaling pathway measured by Nrf2-dependant transcriptional activity (AID 720636; active means well fitted curve in the direction sought with a large enough effect in the repeat runs; an effect the other way counts as inactive or inconclusive;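 further: HepG2 cells with an ARE-driven luciferase reporter; % of control where 0% means no effect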). The note with it: ARE-luc HepG2, Nrf2 luciferase reporter, 16 h; series mostly up to 92.4 µM. The essentials: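 HepG2 ARE-luc reporter line, 1% dialyzed FBS; 6 hr attachment at 37 C, compound pinned in, 16 hr at 37 C/5% CO2; ONE-Glo, 30 min RT, luminescence read.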

The nature of assay [14]: qHTS assay for small molecule agonists of the antioxidant response element (ARE) signaling pathway measured by Nrf2-dependant transcriptional activity - cell viability counter screen (AID 720653; active means well fitted curve in the direction sought with a large enough effect in the repeat runs; an effect the other way counts as inactive or inconclusive; further: on the % scale 0 is the no-effect control and ±100 the full control effect). Conditions: ARE-bla HepG2 viability, CellTiter-Glo ATP luminescence, 16 h; max response: stronger effect = lower value. The essentials:
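ARE-bla HepG2 cells (2,000/well) rested 5 hrs at 37C/5% CO2, then exposed to compounds in DMSO for 16 hrs. Viability was read in the same wells as intracellular ATP by luminescence, 30 min at room temperature after reagent addition.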

Assay [15] can be described thus: qHTS assay for cell viability of HEK293 cells (AID 743288). Further: nearly all actives have a fitted effect of over 50% in size. Further: potency means the concentration at half of the fitted maximal effect. The note with it: ATP luminescence (CellTiter-Glo), 18 h; max response: stronger effect = lower value. The method in brief:
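Environmental chemicals tested in qHTS format against parental HEK293 cells; 18 h treatment, 37 C; read-out ATP luminescence (CellTiter-Glo), 30 min RT development.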

A short description of assay [16]: qHTS assay for cell viability of the p53RE-bla HCT-116 cell line (AID 743292). Further: nearly all actives have a fitted effect of over 55% in size. Further: potency means the concentration at half of the fitted maximal effect. The note with it: p53RE-bla HCT-116 viability, ATP luminescence, 16 h; series mostly up to 95 µM. The essentials: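 Luminescent ATP quantitation (CellTiter-Glo) served as the viability read-out; reagent was added after 16 h compound exposure at 37 C and read after 30 min at room temperature. Cells: p53RE-bla HCT-116, 4,000 per well.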

Assay [17] addresses Nuclear receptor subfamily 1 group I member 2 (Rattus norvegicus) (UniProt Q9R1A7). Nature of the assay: qHTS assay for small molecule activators of the rat pregnane X receptor (rPXR) signaling pathway (AID 651751; call rule not given here; further: 0% is about no effect). The note with it: rPXR reporter cells, luciferase (One-Glo), 24 h.
A short description of assay [18]: qHTS assay for small molecule activators of the human pregnane X receptor (PXR) signaling pathway (AID 720659; call rule not given here; further: 0% is about no effect). The note with it: DPX-2 HepG2 CYP3A4-luciferase, 24 h; series mostly up to 92.3 µM.
Assay [19] deals with Peroxisome proliferator-activated receptor gamma (Homo sapiens) (UniProt P37231). Kind of assay: qHTS assay for small molecule agonists of peroxisome proliferator-activated receptor gamma signaling (AID 588536; active means well fitted curve in the direction sought with a large enough effect in the signal ratio, with a control signal flat, not every such curve was filed as active; the % refers to the signal ratio;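 further: 0% = DMSO basal wells and 100% = rosiglitazone at 2 µM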). The note with it: HEK293 PPARg-UAS-bla, beta-lactamase ratio, 16 h, percent of rosiglitazone response, DMSO as zero; series mostly up to 76.7 µM. The method in brief:
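GeneBLAzer PPAR-gamma-UAS-bla HEK293 cells in 1% charcoal/dextran-treated FBS medium were treated 16 h at 37 C with compounds. Beta-lactamase activity was read by CCF4 ratio (460/530 nm). Response was normalized to 2 uM rosiglitazone (100%) and DMSO, then Hill-fitted for EC50 and efficacy.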

For assay [20], the target named is Thyroid hormone receptor beta (Homo sapiens) (UniProt P10828). Kind of assay: qHTS assay for small molecule antagonists of thyroid hormone receptor beta signaling (AID 588547; active means well fitted inhibition curve with a large enough effect in the signal ratio, with a control signal flat, not every such curve was filed as active; the % refers to the signal ratio;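 further: cells stimulated with 0.4 nM T3 agonist during compound exposure; on the % scale 0 is the no-effect control and ±100 the full control effect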). Conditions: TR-UAS-bla HEK293, beta-lactamase ratio, antagonist mode, 18 h. The essentials:
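TR-UAS-bla GripTite HEK293 cells in 2% charcoal/dextran FBS medium were preincubated 4 h at 37 C, given compound (0.59 nM to 92 uM) plus 0.4 nM T3 (final) for 18 h, then CCF4 for 2 h at RT; Hill fit gave IC50.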

Peroxisome proliferator-activated receptor delta (Homo sapiens), sequence (Q03181 whole entry, looked up): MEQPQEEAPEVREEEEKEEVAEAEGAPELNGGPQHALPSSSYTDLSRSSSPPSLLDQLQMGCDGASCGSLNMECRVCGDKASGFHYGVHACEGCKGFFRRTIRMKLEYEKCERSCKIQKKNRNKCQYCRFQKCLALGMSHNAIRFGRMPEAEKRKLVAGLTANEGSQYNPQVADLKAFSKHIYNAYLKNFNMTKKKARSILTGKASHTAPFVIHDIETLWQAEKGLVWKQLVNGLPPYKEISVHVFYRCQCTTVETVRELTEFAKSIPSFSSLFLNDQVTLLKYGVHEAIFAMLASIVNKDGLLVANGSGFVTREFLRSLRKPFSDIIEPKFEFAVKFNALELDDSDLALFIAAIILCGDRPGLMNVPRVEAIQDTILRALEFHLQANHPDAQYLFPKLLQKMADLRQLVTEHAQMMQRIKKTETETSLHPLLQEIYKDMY
Thyroid hormone receptor beta (Homo sapiens), sequence (P10828 whole entry, looked up): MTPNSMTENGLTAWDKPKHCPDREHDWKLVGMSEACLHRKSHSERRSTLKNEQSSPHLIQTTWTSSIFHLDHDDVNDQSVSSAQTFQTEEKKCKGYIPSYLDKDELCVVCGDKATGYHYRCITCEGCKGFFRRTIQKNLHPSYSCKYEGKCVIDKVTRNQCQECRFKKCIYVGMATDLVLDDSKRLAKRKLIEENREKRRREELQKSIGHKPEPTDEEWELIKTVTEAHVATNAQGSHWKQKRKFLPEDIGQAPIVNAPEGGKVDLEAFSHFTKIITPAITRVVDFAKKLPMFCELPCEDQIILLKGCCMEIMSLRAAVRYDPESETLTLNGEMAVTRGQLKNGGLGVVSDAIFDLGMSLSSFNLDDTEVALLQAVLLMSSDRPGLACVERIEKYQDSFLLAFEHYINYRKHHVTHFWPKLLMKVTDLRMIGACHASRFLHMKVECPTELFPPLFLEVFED
Vitamin D3 receptor (Homo sapiens), sequence (P11473 whole entry, looked up): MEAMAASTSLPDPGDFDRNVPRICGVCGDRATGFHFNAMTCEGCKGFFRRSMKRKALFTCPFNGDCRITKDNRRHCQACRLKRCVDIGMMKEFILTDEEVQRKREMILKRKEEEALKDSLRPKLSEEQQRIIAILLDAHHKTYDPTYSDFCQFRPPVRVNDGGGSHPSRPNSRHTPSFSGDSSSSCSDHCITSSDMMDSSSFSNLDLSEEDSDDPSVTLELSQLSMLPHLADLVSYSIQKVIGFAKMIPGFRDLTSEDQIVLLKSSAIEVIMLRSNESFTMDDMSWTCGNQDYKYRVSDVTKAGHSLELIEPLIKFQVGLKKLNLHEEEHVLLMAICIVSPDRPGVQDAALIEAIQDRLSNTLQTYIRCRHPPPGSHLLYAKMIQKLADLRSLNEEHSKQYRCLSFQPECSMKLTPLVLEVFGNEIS
Retinoic acid receptor RXR-alpha (Homo sapiens), sequence (P19793 whole entry, looked up): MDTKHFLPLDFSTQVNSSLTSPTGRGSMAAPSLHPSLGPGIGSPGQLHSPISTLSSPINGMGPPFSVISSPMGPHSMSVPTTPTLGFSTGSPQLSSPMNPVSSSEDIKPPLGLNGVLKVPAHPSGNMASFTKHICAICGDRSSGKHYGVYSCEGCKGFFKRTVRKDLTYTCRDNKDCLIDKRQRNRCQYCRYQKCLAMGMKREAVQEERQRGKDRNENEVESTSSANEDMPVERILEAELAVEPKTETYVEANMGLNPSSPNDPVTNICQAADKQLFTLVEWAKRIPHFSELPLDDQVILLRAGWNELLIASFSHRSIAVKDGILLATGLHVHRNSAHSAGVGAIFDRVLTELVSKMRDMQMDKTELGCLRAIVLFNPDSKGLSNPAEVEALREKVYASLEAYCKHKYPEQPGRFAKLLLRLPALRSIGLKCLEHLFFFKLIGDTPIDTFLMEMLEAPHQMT
Nuclear receptor subfamily 1 group I member 2 (Rattus norvegicus), sequence (Q9R1A7 whole entry, looked up): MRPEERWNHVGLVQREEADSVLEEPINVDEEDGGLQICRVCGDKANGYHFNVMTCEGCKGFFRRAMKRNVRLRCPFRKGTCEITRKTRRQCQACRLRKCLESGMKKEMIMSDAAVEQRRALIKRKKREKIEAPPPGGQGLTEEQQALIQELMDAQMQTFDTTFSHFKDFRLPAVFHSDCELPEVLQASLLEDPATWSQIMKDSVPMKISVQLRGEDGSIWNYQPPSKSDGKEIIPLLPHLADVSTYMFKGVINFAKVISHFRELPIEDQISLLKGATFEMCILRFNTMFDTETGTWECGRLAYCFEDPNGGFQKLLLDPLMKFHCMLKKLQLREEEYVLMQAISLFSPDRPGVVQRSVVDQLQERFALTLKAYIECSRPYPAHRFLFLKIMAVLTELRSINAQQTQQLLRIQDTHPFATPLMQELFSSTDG
Glucocorticoid receptor (Homo sapiens), sequence (P04150 whole entry, looked up): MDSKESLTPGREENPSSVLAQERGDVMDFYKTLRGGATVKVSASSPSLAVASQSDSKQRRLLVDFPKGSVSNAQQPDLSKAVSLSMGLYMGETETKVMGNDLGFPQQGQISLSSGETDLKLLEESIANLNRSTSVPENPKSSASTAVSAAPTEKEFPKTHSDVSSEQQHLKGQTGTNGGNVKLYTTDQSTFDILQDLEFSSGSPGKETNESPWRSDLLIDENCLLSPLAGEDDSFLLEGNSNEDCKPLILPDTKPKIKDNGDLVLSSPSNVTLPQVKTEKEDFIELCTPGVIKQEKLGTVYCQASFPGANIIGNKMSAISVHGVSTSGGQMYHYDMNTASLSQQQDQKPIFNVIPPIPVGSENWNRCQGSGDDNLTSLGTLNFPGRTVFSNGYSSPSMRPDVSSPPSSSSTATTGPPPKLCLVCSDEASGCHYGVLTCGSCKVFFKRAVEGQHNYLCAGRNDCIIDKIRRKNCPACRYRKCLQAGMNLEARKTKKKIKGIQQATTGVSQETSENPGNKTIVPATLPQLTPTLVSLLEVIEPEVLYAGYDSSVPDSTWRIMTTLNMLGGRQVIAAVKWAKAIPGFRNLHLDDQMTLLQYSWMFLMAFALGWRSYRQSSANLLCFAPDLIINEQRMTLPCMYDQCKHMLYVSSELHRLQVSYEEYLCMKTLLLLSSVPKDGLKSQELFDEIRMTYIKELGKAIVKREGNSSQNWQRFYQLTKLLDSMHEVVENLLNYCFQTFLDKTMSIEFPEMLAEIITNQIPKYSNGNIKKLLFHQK
Peroxisome proliferator-activated receptor alpha (Homo sapiens), sequence (Q07869 whole entry, looked up): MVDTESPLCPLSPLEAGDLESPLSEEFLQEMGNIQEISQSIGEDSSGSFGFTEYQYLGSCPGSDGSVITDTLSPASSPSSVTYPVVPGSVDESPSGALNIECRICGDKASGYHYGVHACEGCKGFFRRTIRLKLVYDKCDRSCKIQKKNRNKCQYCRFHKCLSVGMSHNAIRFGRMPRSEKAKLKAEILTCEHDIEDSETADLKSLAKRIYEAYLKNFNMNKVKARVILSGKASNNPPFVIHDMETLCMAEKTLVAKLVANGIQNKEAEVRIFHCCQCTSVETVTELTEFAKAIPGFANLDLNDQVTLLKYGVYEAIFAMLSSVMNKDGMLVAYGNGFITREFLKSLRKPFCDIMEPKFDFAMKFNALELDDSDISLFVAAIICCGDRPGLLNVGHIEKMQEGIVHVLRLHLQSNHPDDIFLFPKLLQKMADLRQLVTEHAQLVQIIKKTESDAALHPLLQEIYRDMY
Peroxisome proliferator-activated receptor gamma (Homo sapiens), sequence (P37231 whole entry, looked up): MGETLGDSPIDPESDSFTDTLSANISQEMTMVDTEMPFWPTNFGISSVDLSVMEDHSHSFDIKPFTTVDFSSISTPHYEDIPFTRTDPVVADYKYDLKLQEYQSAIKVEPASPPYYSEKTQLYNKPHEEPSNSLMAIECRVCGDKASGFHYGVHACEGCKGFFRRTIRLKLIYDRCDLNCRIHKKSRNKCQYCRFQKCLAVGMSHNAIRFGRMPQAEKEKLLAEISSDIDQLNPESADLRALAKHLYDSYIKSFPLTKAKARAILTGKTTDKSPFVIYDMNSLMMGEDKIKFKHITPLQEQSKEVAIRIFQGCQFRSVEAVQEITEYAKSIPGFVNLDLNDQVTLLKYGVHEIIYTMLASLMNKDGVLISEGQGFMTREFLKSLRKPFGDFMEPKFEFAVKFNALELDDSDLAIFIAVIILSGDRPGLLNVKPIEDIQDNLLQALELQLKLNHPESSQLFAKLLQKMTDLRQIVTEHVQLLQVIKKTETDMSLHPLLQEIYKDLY

Regarding `O=C(c1ccccc1)c1ccc(O)c(O)c1O`, the activation in assay [1] is -16.3% (inactive); in assay [10] it was -1.01% (inactive); in assay [11] it was 3.3% (inactive). The max response in assay [2] is 45.6%; in assay [6] it was 27%; in [8], -6.52%; in assay [9], -13.1% (inactive); in [12], -4.07% (inactive); in assay [14], -9.24% (inactive). Further, the figures for the max response in [15] and in assay [17] were -12.1% (inactive) and -0.206% (inactive), respectively. Further, the Potency result in [3], in [4], in [7], in [13] and in [16] was “inactive” in each case. For the same compound, the result in assay [5] and in assay [18] was inactive.

For `CCCCCCCC/C=C\CCCCCCCC(=O)OC`, the activation in assay [1] was -1.79% (inactive); in assay [10], 1.64% (inactive); in [11] it was -0.866% (inactive). Further, the max response is -11.5% in assay [2]; -13.4% in assay [6]; -9.12% in [8]; -0.729% (inactive) in [9]; 4.75% (inactive) in assay [12]; -4.89% (inactive) in [14]. In addition, the max response in [15] was -6.3% (inactive); in [17] it was 0.29% (inactive). For the same compound, the Potency entry in assay [3], in [4], in [7], in [13] and in assay [16] was “inactive” each time. Besides, the result in [19] and in [18] was inactive.

Take `CC/C(=C(\c1ccc(O)cc1)c1ccc(OCCN(C)C)cc1)c1ccccc1`: the figures for the activation in [1] and in [11] were -2.75% (inactive) and -12.4% (inactive), respectively. In addition, the max response in assay [12] is -2.87% (inactive). In addition, the Potency in [15] was 25.1 µM (active); in assay [16], 39.8 µM (active).

Take `C=CCOc1nc(OCC=C)nc(OCC=C)n1`: the activation in [1] was -1.63% (inactive); in assay [10], -3.44% (inactive); in [11], 5.16% (inactive). Moreover, the max response in assay [2] was 15.5%; in assay [6], -0.634%; in assay [8], -8.71%; in assay [12] it was -2.18% (inactive); in assay [14] it was 1.36% (inactive); in [15], -0.661% (inactive). Moreover, in assay [17], the max response is -0.162% (inactive). Moreover, the Potency entry in assay [3], in [7], in [13] and in assay [16] was “inactive” each time. For the same compound, the outcome in assay [19] and in assay [5] was inactive. Also, the activity change % (negative = inhibition) in assay [20] is 11.9% (inactive).

Take `COC(=O)c1ccc(CNS(C)(=O)=O)cc1S(=O)(=O)NC(=O)Nc1nc(OC)cc(OC)n1`: the activation in [1] was -4.55% (inactive); in assay [10] it was -5.96% (inactive); in assay [11], -2.23% (inactive). In addition, the Potency result in assay [4], in [7] and in assay [13] was “inactive” throughout. Moreover, the outcome in [5] and in assay [18] was inactive. The max response in assay [6] was 10.6%; in assay [8], -12.9%; in assay [9] it was 13.2% (inactive); in [14], 12.1% (inactive); in [15] it was 10.3% (inactive); in assay [17] it was -5.5% (inactive).

Turning to `CC(C)C(=O)OC(=O)C(C)C`, the activation in assay [1] was -15% (inactive); in assay [10] it was -7.19% (inactive). The max response in assay [2] is 1.13%; in [6] it was -11.3%; in assay [8], -12.1%; in assay [9], -4.54% (inactive); in assay [14] it was -7.37% (inactive); in assay [15], -4.79% (inactive). The max response in [17] was -1.65% (inactive). Besides, the Potency result in [3], in assay [4], in assay [7], in [13] and in assay [16] was “inactive” each time. Moreover, the result in assay [5] was inactive. In assay [20], the activity change % (negative = inhibition) is 8.71% (inactive).

`COCCOCCOCCO`: the figures for the activation in assay [1], in [10] and in assay [11] were 2.13% (inactive), 13.1% (inactive) and -0.0316% (inactive), respectively. In addition, the max response in [2] is 7.14%; in assay [6], -11.8%; in assay [8] it was -2.04%; in assay [9] it was 3.15% (inactive); in assay [14], -1.82% (inactive); in assay [15] it was -7% (inactive). Besides, the max response in assay [17] is 1.8% (inactive). The Potency result in assay [3], in [13] and in [16] was “inactive” in each case. Moreover, the outcome in assay [5] and in [18] was inactive.

Values taken from PubChem BioAssay (NCATS).
